Bioassay records (PubChem)
Beta apoptosis: inhibitors of cytokine-induced beta cell apoptosis, primary screen, luminescence; INS-1E cytokine-induced death, ATP luminescence, 48 h; percent of positive-control rescue, neutral wells zero; protection from apoptosis, % (concentration not given with the values); hit rate 0.8% among 300,000;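 active means Every replicate reaches about 75%, or at least half do and their mean reaches it too, limit read from the data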;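 further: 0% = cytokine-treated negative control wells and 100% = positive control rescue; higher means more ATP so stronger rescue from cytokine killing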
Mdm2 MdmX PPI: inhibitors of human Mdm2-MdmX association, primary screen, cell-based, luminescence, split luciferase, SaOS-2, uHTS | Protein Mdm4 (Homo sapiens) + E3 ubiquitin-protein ligase Mdm2 (Homo sapiens), … | SaOS-2 split-luciferase Mdm2/MdmX complementation | inhibition, % at 8 µM | hit rate 3% among 330,000;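 active means inhibition of at least 50% at 8 µM in the primary screen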
CSC inhib: cancer stem cell viability inhibitors, primary screen, luminescence | cancer stem cell-like cells viability | inhibition, % at 7.5 µM | hit rate 1.1% among 300,000; in the data active means inhibition above about 75%; tested in HMLE shEcad cells
Gli-Sufu antag: Gli-Sufu pathway antagonists, primary screen, luciferase luminescence, Sufu-KO-LIGHT cells, uHTS | Sufu-KO-LIGHT fibroblasts, Gli luciferase reporter luminescence | inhibition, % at 5 µM | AID 588413, 2011 | hit rate 0.74% among 340,000;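 active means inhibition above about 55%, limit read from the data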;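 further: 0% = DMSO-treated cells and 100% = wells with medium but no cells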
MPTP block: mitochondrial permeability transition pore inhibitors, primary screen, biochemical, isolated mouse mitochondria, absorbance | inhibition, % at 10 µM | hit rate 1.4% among 360,000 | AID 602449, 2012 | Ca2+ swelling absorbance, 30 min;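 active means inhibition of 50% or more, scaled per plate between neutral and stimulator controls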;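 further: 0% = DMSO wells given calcium and 100% = 1 mM EGTA wells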
NR3A LBD binder: binders of NR3A ligand-binding domain, primary screen, biophysical, differential scanning fluorimetry, uHTS. Tm shift relative to glycine control, % at 25 µM. NR3A LBD differential scanning fluorimetry, Tm shift; 0% = protein alone, 100% = glycine-bound protein. Glutamate receptor ionotropic, NMDA 3A (GRIN3A) ligand-binding domain. hit rate 2.5% among 340,000;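 active means melting temperature shift of at least 10% of the positive control shift, at one fixed dose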
The depositor's hits bear a star; · = no result shown. In the library only some 6.6% were active in any assay of this set; here they are far more common.

SMILES	Beta apoptosis	Mdm2 MdmX PPI	CSC inhib	Gli-Sufu antag	MPTP block	NR3A LBD binder
COc1ccc(C(C(=O)NC2CCCC2)n2c(C3CCN(C(C)=O)CC3)nc3ccccc32)cc1 (stereo unspecified)	·	·	·	·	-2	·
COc1ccc(NS(=O)(=O)c2cc(Br)cc3c2N(C(C)=O)CC3)cc1	·	45	64	22	0	35*
Cc1ccc(-c2csc(NC(=O)c3c(C)noc3C)n2)cc1C	6	2	15	-1	2	-2
CN(C(=O)c1cccc(NC(=O)Cc2ccc(NC(=O)C3CCCN(C(=O)c4ccccc4)C3)cc2)c1)C1CCCCC1 (stereo unspecified)	·	·	·	0	-1	-1
O=C(Nc1ccncc1)c1cc(-c2cccc(Br)c2)nc2ccccc12	33	19	106*	39	2	5
O=C(O)c1ccccc1NS(=O)(=O)c1ccc(NN=Cc2ccccc2F)c([N+](=O)[O-])c1	-4	11	-33	-11	45	10*
CCOC(=O)C1=C(O)/C(=C/c2ccc(-c3ccccc3C(=O)O)o2)SC1=Nc1ccc(C)cc1	·	·	·	2	4	-2
Nc1cc(=O)[nH]c(SCc2ccc(Cl)cc2)n1	-1	28	3	10	1	-4
Cc1ccccc1N=C(c1ccccc1)C1C(=O)c2ccccc2C1=O	·	·	·	·	0	·
CC(=O)Oc1c(Cl)cc(N(C(C)=O)S(=O)(=O)c2ccccc2)c2ccccc12	95*	23	12	6	3	-1
COc1ccc(-c2cc3ccc(OC)cc3cn2)cc1	-1	10	1	-69	-1	41*
Cn1cccc1/C=C1\SC(=S)N(Nc2ccccc2)C1=O	15	17	92*	0	3	-2
O=C(Nc1cccc(C(=O)Nc2cccc(Br)c2)c1)c1ccccc1	15	-3	24	3	39	35*
O=C(CSc1nnc(CNC(=O)c2ccccc2)o1)NCc1ccc2c(c1)OCO2	0	-15	-8	-7	1	-2
Cc1nn(CC(=O)NCCCN2CCN(C)CC2)c(=O)c2cc(-c3ccccc3)nn12	-4	7	39	-7	-1	4
COc1ccc(Cl)cc1NS(=O)(=O)c1cccc(C(=O)NC2CCN(Cc3ccccc3)CC2)c1	·	·	·	11	-1	-1
O=C(CN(Cc1ccccc1)S(=O)(=O)c1ccccc1)N/N=C/c1ccc([N+](=O)[O-])cc1	0	16	-2	0	6	10*
Cc1ccc(NC(=O)c2sc3ncn(CC(=O)N4CCN(c5ccccn5)CC4)c(=O)c3c2C)cc1Cl	6	16	13	21	-1	14*
COc1cc(/C=N\Nc2nc3ccccc3o2)cc(OC)c1OC	6	14	0	-28	1	-39
Cc1ccc(S(=O)(=O)N2CCOC23CCN(S(=O)(=O)c2cccs2)CC3)cc1	0	13	-9	4	1	12*
CCN1CCN(S(=O)(=O)c2cc3c(cc2Cl)NC(=O)CO3)CC1	-7	26	-17	7	-3	3
CCOC(=O)c1cnc2ccc(OCC)cc2c1NCc1ccccc1	8	19	53	25	11	15*
CC1OC(CC(=O)O)CC2=C1C(=O)c1c(O)cccc1C2=O (stereo unspecified)	·	·	·	91*	-3	-6
CC1C(=O)C(C)C(c2ccc(Br)cc2)NC1c1ccc(Br)cc1 (stereo unspecified)	8	34	49	-16	0	-14
CCn1nc(C)c(NC(=O)CCSc2nc(-c3ccco3)cc(C(F)(F)F)n2)c1C	-1	18	·	6	2	557*
COc1ccc(/C=C/C(=O)c2ccc(Cl)s2)cc1O	-11	-19	-1	2	8	4
Cc1ccc(F)cc1C(=O)N1CCCC(C)(C(=O)NS(=O)(=O)C2CC2)C1 (stereo unspecified)	·	·	·	·	0	·
